Among all 68,000 compounds or so, about 2,700 (4%) showed an effect of 50% or more. The entries come from a sample that favours strong results as a whole.

The test system of the experiment is Plasmodium berghei. The experiment in a line: Screen against P. berghei liver stage (PbLuc), transformed with Luciferase, at 2uM. In kind it is functional, HepG2. The conditions noted are these: tested at 2 uM.
Take `Cn1cccc1C(=O)NC(C)(C(N)=O)c1cccc(C(F)(F)F)c1` (centres undefined): the INHIBITION is reported as -23.95%.
For `Cc1cc(N2CCOC(C)(C(=O)N(C)C)C2)ncn1` (centres undefined) the value was 58.29%; for `CC(C)N(CCC#N)C(=O)c1cnc(-c2ccc3c(c2)OCO3)s1`, 37.87%; for `CCOCCC1(CNC(=O)c2ccc(C)nc2)CCCC1`, -9.5%.
In the case of `Cc1nc2ccc(C(=O)N3CCN(CCO)[C@@H]4CS(=O)(=O)C[C@@H]43)cc2o1` it was -85.34%.
For `CCN1CCC12CCN(C(=O)c1ccsc1)C2` (centres undefined) the value was 13.75%; for `CC1CCCN(Cc2cccc(C(=O)Nc3nccs3)c2)C1` (centres undefined), 63.46%; for `c1csc(C2(NCc3csc(C4CC4)n3)CCCC2)n1`, -56.92%.
With `c1cn(Cc2ccc(N3CCCN(C4CCCC4)CC3)nc2)cn1`, the INHIBITION stood at 4.63%.
On to `CCN(Cc1cccs1)C(=O)c1ccc(=O)n(C)c1`, for which the INHIBITION came out at 50.59%.
`CCC(CNC(=O)CCn1cncn1)N1CCc2ccccc2C1` (centres undefined): the INHIBITION was 60%.
For `CCN(CC)C1COc2c(cc(Br)c(C)c2C)C1=O` (centres undefined), the INHIBITION was 24.56%.
Consider `CN(Cc1ccc(F)cc1)CC1(O)CCN(C(=O)c2ccn(C)n2)C1` (centres undefined), for which the INHIBITION amounted to -21.42%.
In the case of `O=C1NC[C@@]2(C(=O)O)CN(Cc3cccc(CN4CCOCC4)c3)C[C@@H]12` it was 34.46%.
As to `CCn1c(CC2CCN(C(=O)c3cc(C(C)C)nn3C)CC2)n[nH]c1=O`, the INHIBITION was found to be 32.26%.
In the case of `Cc1ccc(C(=O)N(C)Cc2nccn2CC(F)(F)F)cn1` it was -4.59%; in that of `CCCc1nnsc1C(=O)N1CCCC1(C)C(=O)N1CCOCC1` (centres undefined), 5.76%.
In the case of `CCn1nc(C)c(C(C)NC(=O)c2cccc(NCC(=O)O)c2)c1C` (centres undefined) it was -6.64%; in that of `COCCN1CCN(c2ccc(CN(C)C)cn2)CC1`, -0.85%.
For `Cc1cc(C(F)(F)F)nc(CNc2cc(C)nc3cc(C)nn23)n1` the value was -15.4%.
Turning to `CC[C@@H]1N(Cc2ccc(C)o2)CCC[C@]12CCC(=O)N2CCOC`, the INHIBITION is recorded as 33.74%.
Consider `CCCN1CCC(c2nc3ccc(C)cn3n2)CC1`, for which the INHIBITION is 20.01%.
In the case of `COc1ccc(C(=O)C2CCCN(Cc3cccc(F)c3)C2)c(OC)c1` (centres undefined) it was -14.94%.
On to `CN(CC(=O)N1CCOC(CCc2ccccc2)C1)Cc1ccccn1` (centres undefined), for which the INHIBITION is given as 3.94%.
In the case of `O=C(c1cccc(Cl)c1Cl)N1CCN(CC(O)Cn2cccn2)CC1` (centres undefined) it was 65.3%; in that of `Cc1nc(CNCc2c(C(C)C)nn(C)c2N2CCOCC2)cs1`, 7.64%; in that of `COCCN1CCc2ncnc(NC(C)C)c2CC1`, 3.6%.
As to `CCN1CCC(CNC(=O)C(c2ccccc2F)N(C)C)(N(C)C)CC1` (centres undefined), the INHIBITION came to 46.58%.
Regarding `CN(C)C(=O)c1n[nH]c2c1CN(Cc1nccs1)CC2`, the INHIBITION was -8.84%.

The values are drawn from ChEMBL document CHEMBL4513216, “Probing the Open Global Health Chemical Diversity Library for Multistage-Active Starting Points for Next-Generation Antimalarials” (ACS Infect Dis, 2020).
